Among the data in PubChem BioAssay (EPA / NIEHS) are outcome and AC50 values, retold here.

Inconclusive results are not listed. Some structures have more than one record in an assay (separate samples or runs), and their calls can disagree. Calls of active or inactive are those of the source. Rule for the calls: active = hit-call score of the fitted dose curve at least 0.9, where 1 is the maximum; inconclusive = response in the unintended direction; inactive = score below 0.9.

The AC50 is the midpoint of the concentration-response curve, whichever way the signal moves.

The target in assay [1] is Estrogen receptor beta (Homo sapiens) (UniProt Q92731). The assay is described as follows: OT_ER_ERbERb_0480: Odyssey Thera (OT) 8-hour HEK293T Protein-Complementation Assay for Estrogen Receptor-beta/-beta Homodimer (AID 2283357).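 Note: active means signal gain over DMSO baseline.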 The procedure, abridged: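 Fluorescence gain from complemented reporter fragments on ER-beta LBD homodimer in HEK293T was quantified against DMSO controls after 8 h treatment, fixation in 4% formaldehyde and Draq5 staining.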

Assay [2] addresses bovine Estrogen Receptor (ER), ESR1 (gene 407238) (UniProt P49884). In words: NVS_NR_bER: NovaScreen (NVS) Nuclear Receptor Binding Assay for bovine Estrogen Receptor (ER) (AID 2283345).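 Note: actives lower the bound radioligand count which means they displace the ER ligand.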 The gist of the method:
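Scintillation counting of displaced radioligand gave the readout; bovine uterine membrane extract supplied the receptor. Measured 18 h post-dose, normalized to DMSO baseline. Single 25 uM duplicate screen preceded concentration-response follow-up.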

Assay [3] addresses Estrogen receptor (Homo sapiens) (UniProt P03372). The assay is described as follows: OT_ER_ERaERa_0480: Odyssey Thera (OT) 8-hour HEK293T Protein-Complementation Assay for Estrogen Receptor-alpha/-alpha Homodimer (AID 2283351).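 Note: rise in fluorescence from reassembled reporter fragments on ERα LBD homodimer in nucleus or whole cell.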 The gist of the method:
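Measures ERα LBD (aa 310-547) homodimer complementation in stably transfected HEK293T at 8 h post-dose, with fluorescence intensity quantified on a laser scanning cytometer relative to DMSO controls.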

For assay [4], the target named is T1, Estrogen receptor (Homo sapiens) + Estrogen receptor beta (Homo sapiens) (UniProt P03372+Q92731). The assay is described as follows: OT_ER_ERaERb_0480: Odyssey Thera (OT) 8-hour HEK293T Protein-Complementation Assay for Estrogen Receptor-alpha/-beta Heterodimer (AID 2283352). The gist of the method:
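HEK293T protein-fragment complementation assay of ER-alpha/ER-beta LBD heterodimerisation, read 8 h after dosing. Mean nuclear/cytoplasmic fluorescence intensity measured by laser scanning cytometry; gain of signal fitted relative to DMSO.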

Assay [5] concerns the target T1, Estrogen receptor (Homo sapiens) + Estrogen receptor beta (Homo sapiens). In words: OT_ER_ERaERb_1440: Odyssey Thera (OT) 24-hour HEK293T Protein-Complementation Assay for Estrogen Receptor-alpha/-beta Homodimer (AID 2283356).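 Note: heteromer of ER alpha and ER beta binding domains; hits raise reporter fluorescence and both agonists and antagonists give an increase.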 The procedure, abridged: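 HEK293T stably expressing a PCA of ER alpha LBD (aa 310-547) and ER beta LBD (aa 263-489). After 24 h compound exposure, mean fluorescence intensity in nucleus (agonists) or nucleus and cytoplasm (antagonists) measured by laser scanning cytometry versus vehicle.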

The target of assay [6] is Retinoic acid receptor alpha (Homo sapiens) (UniProt P10276). In words: NVS_NR_hRAR_Antagonist: NovaScreen (NVS) Nuclear Receptor Binding Assay for human Retinoic Acid Alpha Receptor Antagonism (RAR) (AID 2283358). The procedure, abridged: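 Chemicals were first tested in duplicate at 25 uM, then actives in concentration series, in a cell-free TR-FRET antagonist binding format. Measurements were taken 2 hours after dosing and loss of signal was evaluated against DMSO controls.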

The target in assay [7] is Androgen Receptor/SRC-1 Co-activator, AR (gene 367) (UniProt P10275). The assay is described as follows: OT_AR_ARSRC1_0960: Odyssey Thera (OT) 16-hour HEK293T Protein-Complementation Assay for Androgen Receptor/SRC-1 Co-activator (AID 2283353).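 Note: actives raise the signal above DMSO so potency reflects increased AR and SRC-1 complex.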 The gist of the method: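 Sixteen-hour cell assay: Venus halves fused to AR and SRC-1 in HEK293T report binding. Images at 488/635 nm give an N/C ratio in the 488 nm channel over ≥400 cells, analysed as signal increase over DMSO.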

Assay [8] has the same target. In words: OT_AR_ARSRC1_0480: Odyssey Thera (OT) 8-hour HEK293T Protein-Complementation Assay for Androgen Receptor/SRC-1 Co-activator (AID 2283354).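 Note: hits raise the complementation signal above DMSO so AC50 marks enhancers.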 The gist of the method: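 After 8 h dosing, stably expressing HEK293T cells with split-Venus AR/SRC-1 fusions were imaged (488, 635nm). The 488nm N/C ratio per image gave the endpoint, analysed in the positive direction against DMSO.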

Assay [9] has as its target chimpanzee Androgen Receptor (AR), AR (gene 747460) (UniProt O97775). In words: NVS_NR_cAR: NovaScreen (NVS) Nuclear Receptor Binding Assay for chimpanzee Androgen Receptor (AR) (AID 2283346). The procedure, abridged: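 Cell-free radioligand displacement using receptor protein extracted from Sf9/Sf21 cells; bound radioligand measured by scintillation counting 72 hours after chemical dosing. Loss of signal versus DMSO baseline indicates binding; primary screen single-concentration in duplicate at 25 uM, actives followed in concentration series.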

Sequence of bovine Estrogen Receptor (ER), ESR1 (gene 407238) (P49884 whole entry, looked up): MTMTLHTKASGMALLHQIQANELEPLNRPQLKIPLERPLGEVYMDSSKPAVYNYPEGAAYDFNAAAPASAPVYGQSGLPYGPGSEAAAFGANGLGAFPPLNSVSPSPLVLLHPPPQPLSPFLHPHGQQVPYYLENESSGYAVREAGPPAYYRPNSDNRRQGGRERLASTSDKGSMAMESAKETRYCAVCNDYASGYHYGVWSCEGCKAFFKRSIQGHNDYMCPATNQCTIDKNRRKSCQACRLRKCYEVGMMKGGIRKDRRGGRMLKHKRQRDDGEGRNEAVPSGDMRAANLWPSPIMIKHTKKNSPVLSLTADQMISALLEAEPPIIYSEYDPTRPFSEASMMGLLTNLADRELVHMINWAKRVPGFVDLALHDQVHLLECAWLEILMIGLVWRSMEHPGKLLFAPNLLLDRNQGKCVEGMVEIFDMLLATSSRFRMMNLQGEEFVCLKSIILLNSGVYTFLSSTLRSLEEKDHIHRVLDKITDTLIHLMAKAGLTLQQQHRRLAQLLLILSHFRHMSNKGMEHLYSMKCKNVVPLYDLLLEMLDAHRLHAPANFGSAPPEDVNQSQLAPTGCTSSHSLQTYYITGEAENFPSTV
Sequence of Estrogen receptor beta (Homo sapiens) (Q92731 whole entry, looked up, the tested form may be a part): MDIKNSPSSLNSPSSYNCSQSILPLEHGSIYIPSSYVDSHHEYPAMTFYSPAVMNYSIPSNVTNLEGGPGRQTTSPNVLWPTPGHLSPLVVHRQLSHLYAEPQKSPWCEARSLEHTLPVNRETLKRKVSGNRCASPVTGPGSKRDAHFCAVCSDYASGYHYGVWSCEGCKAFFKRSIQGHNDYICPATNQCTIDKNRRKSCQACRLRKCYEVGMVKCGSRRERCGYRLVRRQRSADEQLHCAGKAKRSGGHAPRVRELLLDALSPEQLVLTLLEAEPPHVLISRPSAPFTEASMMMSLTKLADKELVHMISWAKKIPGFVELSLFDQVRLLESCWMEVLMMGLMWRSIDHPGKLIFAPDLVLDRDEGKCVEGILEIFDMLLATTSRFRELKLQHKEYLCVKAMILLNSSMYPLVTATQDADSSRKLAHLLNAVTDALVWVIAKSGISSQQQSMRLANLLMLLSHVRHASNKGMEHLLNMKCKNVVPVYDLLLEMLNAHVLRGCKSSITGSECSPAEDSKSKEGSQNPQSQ
Sequence of Retinoic acid receptor alpha (Homo sapiens) (P10276 whole entry, looked up): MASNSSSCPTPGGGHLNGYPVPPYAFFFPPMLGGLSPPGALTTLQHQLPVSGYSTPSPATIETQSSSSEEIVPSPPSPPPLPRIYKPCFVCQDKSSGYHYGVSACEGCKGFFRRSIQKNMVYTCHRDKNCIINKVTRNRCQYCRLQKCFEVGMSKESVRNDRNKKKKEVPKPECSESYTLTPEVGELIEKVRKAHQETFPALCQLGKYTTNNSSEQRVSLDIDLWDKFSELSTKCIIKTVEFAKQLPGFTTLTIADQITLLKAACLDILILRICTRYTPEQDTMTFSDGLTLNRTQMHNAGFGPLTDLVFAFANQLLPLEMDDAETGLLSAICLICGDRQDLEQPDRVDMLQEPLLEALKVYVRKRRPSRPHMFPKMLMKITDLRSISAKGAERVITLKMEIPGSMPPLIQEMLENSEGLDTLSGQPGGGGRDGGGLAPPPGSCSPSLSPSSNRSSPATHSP
T1 sequence (P03372 whole entry, looked up, the tested form may be a part): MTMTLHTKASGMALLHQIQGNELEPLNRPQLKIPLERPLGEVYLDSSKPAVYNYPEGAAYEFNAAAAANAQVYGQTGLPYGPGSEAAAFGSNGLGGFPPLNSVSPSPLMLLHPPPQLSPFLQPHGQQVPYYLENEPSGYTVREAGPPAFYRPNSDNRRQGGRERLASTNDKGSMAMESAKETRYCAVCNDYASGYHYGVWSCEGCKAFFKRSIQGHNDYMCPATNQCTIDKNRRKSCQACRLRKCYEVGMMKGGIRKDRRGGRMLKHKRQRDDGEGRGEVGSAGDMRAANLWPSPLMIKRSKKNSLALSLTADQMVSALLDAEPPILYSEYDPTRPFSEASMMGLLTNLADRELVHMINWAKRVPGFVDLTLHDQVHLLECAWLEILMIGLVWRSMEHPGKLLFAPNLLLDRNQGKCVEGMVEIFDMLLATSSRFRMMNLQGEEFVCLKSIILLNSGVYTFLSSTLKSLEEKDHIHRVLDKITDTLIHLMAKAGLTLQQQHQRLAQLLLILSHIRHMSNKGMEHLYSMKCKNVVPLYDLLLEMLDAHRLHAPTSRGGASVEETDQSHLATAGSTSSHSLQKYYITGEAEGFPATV
T1 sequence (Q92731 whole entry, looked up, the tested form may be a part): as the sequence (Q92731 whole entry, looked up, the tested form may be a part) above
Sequence of Estrogen receptor (Homo sapiens) (P03372 whole entry, looked up, the tested form may be a part): as the sequence (P03372 whole entry, looked up, the tested form may be a part) above
Sequence of chimpanzee Androgen Receptor (AR), AR (gene 747460) (O97775 whole entry, looked up): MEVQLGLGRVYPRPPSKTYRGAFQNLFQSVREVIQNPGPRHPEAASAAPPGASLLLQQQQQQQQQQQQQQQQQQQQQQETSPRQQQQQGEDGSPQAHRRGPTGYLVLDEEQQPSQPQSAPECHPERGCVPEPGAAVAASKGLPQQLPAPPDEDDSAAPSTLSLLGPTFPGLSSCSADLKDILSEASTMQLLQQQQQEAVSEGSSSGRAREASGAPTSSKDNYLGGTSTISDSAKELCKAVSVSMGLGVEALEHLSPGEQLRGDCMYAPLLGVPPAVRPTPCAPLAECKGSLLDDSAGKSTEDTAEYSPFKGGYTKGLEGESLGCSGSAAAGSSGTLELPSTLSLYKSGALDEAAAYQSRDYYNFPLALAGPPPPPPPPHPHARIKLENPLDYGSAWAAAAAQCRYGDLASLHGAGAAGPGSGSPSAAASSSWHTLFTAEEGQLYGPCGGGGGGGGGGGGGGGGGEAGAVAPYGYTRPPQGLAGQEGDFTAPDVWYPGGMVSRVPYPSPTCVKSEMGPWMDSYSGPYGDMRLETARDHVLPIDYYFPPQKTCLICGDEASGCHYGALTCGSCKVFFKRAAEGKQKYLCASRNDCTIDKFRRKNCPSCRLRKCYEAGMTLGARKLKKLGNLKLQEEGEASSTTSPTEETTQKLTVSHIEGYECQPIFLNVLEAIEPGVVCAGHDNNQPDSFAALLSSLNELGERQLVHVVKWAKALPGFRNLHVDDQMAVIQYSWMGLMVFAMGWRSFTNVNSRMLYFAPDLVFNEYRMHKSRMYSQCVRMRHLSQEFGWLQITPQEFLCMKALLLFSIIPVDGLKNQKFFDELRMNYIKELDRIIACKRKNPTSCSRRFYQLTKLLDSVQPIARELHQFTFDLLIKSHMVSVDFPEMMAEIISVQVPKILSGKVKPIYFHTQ
Sequence of Androgen Receptor/SRC-1 Co-activator, AR (gene 367) (P10275 whole entry, looked up, the tested form may be a part): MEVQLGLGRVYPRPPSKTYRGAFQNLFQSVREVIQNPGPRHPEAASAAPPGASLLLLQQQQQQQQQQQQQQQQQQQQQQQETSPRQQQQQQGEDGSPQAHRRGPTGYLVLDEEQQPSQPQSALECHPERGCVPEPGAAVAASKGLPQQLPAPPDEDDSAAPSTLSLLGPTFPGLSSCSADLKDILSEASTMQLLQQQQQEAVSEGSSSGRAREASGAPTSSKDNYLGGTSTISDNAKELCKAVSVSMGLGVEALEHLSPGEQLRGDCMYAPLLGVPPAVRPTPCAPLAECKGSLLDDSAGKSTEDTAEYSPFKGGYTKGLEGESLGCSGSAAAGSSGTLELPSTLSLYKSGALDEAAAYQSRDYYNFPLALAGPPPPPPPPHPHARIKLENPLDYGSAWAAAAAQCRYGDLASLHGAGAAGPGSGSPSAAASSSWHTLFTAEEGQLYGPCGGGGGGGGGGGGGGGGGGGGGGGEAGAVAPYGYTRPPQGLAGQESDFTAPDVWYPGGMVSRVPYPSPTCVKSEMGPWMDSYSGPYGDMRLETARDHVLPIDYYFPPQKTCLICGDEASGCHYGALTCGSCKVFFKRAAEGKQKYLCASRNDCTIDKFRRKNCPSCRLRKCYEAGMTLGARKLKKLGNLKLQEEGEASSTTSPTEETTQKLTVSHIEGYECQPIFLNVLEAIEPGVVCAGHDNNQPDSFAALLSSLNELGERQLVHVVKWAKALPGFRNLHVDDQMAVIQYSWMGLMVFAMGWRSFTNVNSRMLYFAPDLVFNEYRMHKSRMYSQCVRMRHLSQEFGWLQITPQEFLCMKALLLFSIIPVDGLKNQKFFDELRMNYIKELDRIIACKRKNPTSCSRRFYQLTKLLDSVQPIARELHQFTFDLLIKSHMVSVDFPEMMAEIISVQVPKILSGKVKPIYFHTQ

For the compound `Cc1cc(C(C)(C)C)c(O)c(C(C)(C)C)c1`, the compound was called inactive in assay [1]. Take `CCCCCCCCCCCCOC(=O)c1cc(O)c(O)c(O)c1`: the result in [2], in assay [3] and in [1] was inactive. Further, the figures for the concentration at half-maximal activity (AC50) in assay [4], in assay [5] and in [6] were 11.9 µM (active), 11.9 µM (active) and 36.9 µM (active), respectively. For the compound `O=C(c1ccccc1)c1ccccc1`, the compound was called inactive in [7] and in [8]. Turning to `CC(=O)Nc1ccc(O)cc1`, the compound was called inactive in assay [7], in [8] and in assay [1]. As to `O=C1NS(=O)(=O)c2ccccc21`, the outcome in [1] and in assay [6] was inactive. Consider `CC(O)COc1ccccc1` (stereo unspecified), for which the outcome in assay [7], in assay [8] and in assay [1] was inactive. `CCCCCCCCCCCC[N+](C)(C)CCCCCCCCCCCC`: the compound was classed as inactive in assay [2]. With `Oc1c(Cl)cc(Cl)cc1Sc1cc(Cl)cc(Cl)c1O`, in assay [2], the call was inactive. In the case of `CCCCCCc1ccc(N)cc1`, the result in assay [2], in [7] and in assay [8] was inactive. The AC50 in assay [3] was 67.3 µM (active); in [4] it was 30.1 µM (active); in assay [5], 21.4 µM (active); in assay [1], 50 µM (active). As for `Cc1[nH]nc2c1N=C(c1ccccc1Cl)c1cc([N+](=O)[O-])ccc1N2`, in assay [1], the outcome was inactive. Consider `COC1=CC(=O)C[C@@H](C)[C@]12Oc1c(Cl)c(OC)cc(OC)c1C2=O`, for which the outcome in [2] was inactive. For the compound `O=S(=O)(O)c1ccccc1`, the call in assay [1] was inactive. On the same count and under the same terms, with `CCC(C)c1ccccc1O` (stereo unspecified) the entry was “inactive”. As to `O=C(Nc1cccc([N+](=O)[O-])c1)c1cc2ccccc2cc1O`, the compound was called inactive in assay [2].

As for `CCCCCCCCCCCCCCC`, in [1], the outcome was inactive. On to `CCOC(=O)c1nc(C(Cl)(Cl)Cl)n(-c2ccc(Cl)cc2Cl)n1`, for which the compound was classed as inactive in [2].

`O=C1OC2(c3ccccc31)c1cc(I)c(O)c(I)c1Oc1c2cc(I)c(O)c1I`: in assay [9], the AC50 was 21.6 µM (active) and the compound was classed as inactive. In addition, the AC50 in assay [6] is 19.7 µM (active). As to `C[C@]12CC[C@@H]3c4ccc(O)cc4CC[C@H]3[C@@H]1CC[C@@H]2OC(=O)CCC1CCCC1`, in assay [2], the concentration at half-maximal activity (AC50) was 0.0684 µM (active). As for `CCCCCCCCCCCC(=O)O`, the compound was called inactive in assay [1]. As for `CCC1CO1` (stereo unspecified), the half-maximal activity concentration (AC50) in assay [9] is 5 µM (active). In the case of `C=CC(=O)OCC(CO)(COCC(COC(=O)C=C)(COC(=O)C=C)COC(=O)C=C)COC(=O)C=C`, the outcome in [2] was inactive.

In the case of `O=C1Cc2ccccc2N1c1c(Cl)cccc1Cl`, the result in assay [2] was inactive.

Consider `COc1ccccc1NC(=O)c1cc2ccccc2cc1O`, for which the call in [2] was inactive. As for `Cc1cc(Cc2cc(C)cc(C(C)(C)C)c2O)c(O)c(C(C)(C)C)c1`, the compound was called inactive in assay [3], in assay [5] and in assay [1]. For the compound `CCCCCCOC(=O)c1ccc(O)cc1`, the AC50 in [2] is 13 µM (active).

`c1ccc(CNc2ncnc3c2ncn3C2CCCCO2)cc1` (stereo unspecified): the call in [2] was inactive. On the same count and under the same terms, in the case of `CC1=CC(=O)c2ccccc2C1=O` it was “inactive”. Regarding `C[C@]12CC[C@@H]3c4ccc(O)cc4CC[C@H]3[C@@H]1C[C@@H](O)[C@@H]2O`, the result in [9] was inactive. In addition, the half-maximal activity concentration (AC50) in [1] is 0.552 µM (active). For `NS(=O)(=O)O`, the compound was called inactive in assay [1].

`O=C(c1cc(O)c(O)c(O)c1)c1ccc(O)c(O)c1O`: in assay [2], the compound was classed as inactive. Consider `NCc1cccc(CN)c1`, for which the outcome in [2], in [3], in [4], in assay [5] and in [1] was inactive. Regarding `Nc1cc(Cl)c(-c2cc(Cl)c(N)cc2Cl)cc1Cl`, the call in [2] was inactive. Same read-out and setting: in the case of `C=C(c1ccc(C(=O)O)cc1)c1cc2c(cc1C)C(C)(C)CCC2(C)C` it was “inactive”; in that of `Oc1ccc(Cc2ccccc2O)cc1`, “inactive”. For `CCCCCCCCCC=CCC1CC(=O)OC1=O` (stereo unspecified), the result in assay [3], in assay [4], in assay [7], in assay [8], in assay [5] and in [1] was inactive.
